# From PubChem BioAssay
# This is a sample that favours compounds with a hit; in the whole collection about 28% have one here.
# PLK1 PBD inh = blocks phosphopeptide binding to human Plk1 polo box domain; P53350; Plk1 PBD phosphopeptide binding, fluorescence polarization; inhibition, %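 (tested at about 20 µM)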; actives 0.13% (n = 97,000); AID 693; in the data active = inhibition above about 34%, passing the limit was not always enough
# CYP2C19 inh = inhibitors of human CYP2C19; actives 21% (n = 96,000); inhibition, % at 5 µM; CYP2C19 Supersomes, luciferin-H EGE luminescence, 30 min; P33261;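 active = CYP2C19 inhibition above a set limit at 5 µM in the primary screen, cut at about 50% in these data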;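 also: plate controls were negative control wells for no effect and 2.5 mM tranylcypromine positive control for full effect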
# Target sequence (P33261 whole entry, looked up): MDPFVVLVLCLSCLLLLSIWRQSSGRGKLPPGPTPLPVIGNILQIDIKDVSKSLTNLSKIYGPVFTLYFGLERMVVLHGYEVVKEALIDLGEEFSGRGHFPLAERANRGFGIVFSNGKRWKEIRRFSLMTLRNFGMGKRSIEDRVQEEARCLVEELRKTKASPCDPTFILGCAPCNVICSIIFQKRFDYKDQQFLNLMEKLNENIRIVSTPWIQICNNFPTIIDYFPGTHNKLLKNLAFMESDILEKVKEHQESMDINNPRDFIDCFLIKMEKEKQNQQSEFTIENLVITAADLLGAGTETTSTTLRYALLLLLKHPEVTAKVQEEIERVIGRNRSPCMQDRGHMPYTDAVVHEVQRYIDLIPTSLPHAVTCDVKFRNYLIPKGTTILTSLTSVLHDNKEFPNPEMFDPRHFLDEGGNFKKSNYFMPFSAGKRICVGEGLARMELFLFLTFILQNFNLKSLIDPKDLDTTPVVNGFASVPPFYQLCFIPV
# CYP2C9 inh = human CYP2C9 inhibition; P11712; CYP2C9 Supersomes, luciferin-H conversion, luminescence; inhibition, % at 5 µM; actives 20% (n = 96,000);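 active = blocking of liver enzyme CYP2C9 beyond about 50% at 5 µM, limit read from the data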
# CYP2C9 activ = CYP2C9 (human) activation; recombinant CYP2C9, luciferin-H conversion, luminescence; hits give high values; factor 1 = untreated enzyme, 0 = blocked; activation factor at 5 µM; actives 1.4% (n = 96,000);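 active = activation factor of 2 or more for CYP2C9 at a 5 µM dose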;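 also: 0 = sulfaphenazole-blocked wells and 1 = vehicle-only wells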
# CYP2C19 act = increases human CYP2C19 enzyme activity; P33261; recombinant CYP2C19, luciferin-H EGE luminescence; hits give high values; 0 = fully inhibited enzyme, 1 = untreated enzyme; activation factor at 5 µM; 96,000 tested, under 10 active; AID 1025;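 active = activation factor of at least 2 at 5 µM in the primary screen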;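 also: 0 = wells with 2.5 mM tranylcypromine and 1 = vehicle-only wells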
# PLK1 kinase inh = PLK1 (human) kinase inhibition | P53350 | recombinant PLK1 kinase, TR-FRET peptide phosphorylation | inhibition, % at 10 µM | actives 0.53% (n = 97,000);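 active = inhibition of 50% or more in the single-concentration screen; inactive = inhibition below 50%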;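 also: 0% = DMSO max control and 100% = H-89 dihydrochloride min control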
# Starred values were filed as active, the others as inactive; · = no result shown.
SMILES,PLK1 PBD inh,CYP2C19 inh,CYP2C9 inh,CYP2C9 activ,CYP2C19 act,PLK1 kinase inh
O=C(Nc1ccc(Cl)cc1)N(Cc1cccs1)Cc1cccs1,27.0,23.4,38.3,0.6,0.8,-7.4
COc1ccc(-c2nc(CSCC(=O)NCc3ccc4c(c3)OCO4)c(C)o2)cc1,-21.7,95.3*,89.2*,0.1,0,-0.2
COC(=O)C(Cc1cnc(Cl)s1)(C(=O)OC)c1ccc([N+](=O)[O-])cc1[N+](=O)[O-],-3.8,79.2*,67.2*,0.3,0.2,-3.7
CCOc1ccc(NC(=O)CN2CCN(CC(=O)Nc3ccc(Cl)c(C(F)(F)F)c3)CC2)cc1,-14.2,23.3,31.8,0.7,0.8,0.9
COc1cc(NC(=O)C2CCC(CNc3c(N4CCC(C)CC4)c(=O)c3=O)CC2)cc(OC)c1 (stereo not given),-1.1,33.4,51.2*,0.5,0.7,-0.5
O=C(C1CCCN(S(=O)(=O)c2cccc3nsnc23)C1)N1CCc2ccccc21 (stereo not given),29.8,52.5*,73.9*,0.3,0.5,3.9
CCOc1ccc(C(=O)NCCN(C)C)cc1,-19.9,-1.4,7.0,0.9,1,-11.0
CCOc1ccccc1OCCOc1ccc(F)cc1,-22.7,56.7*,-9.4,1.1,0.4,-12.1
O=C(CSc1nc2ccccc2[nH]1)NC(=O)NCc1ccco1,·,57.2*,21.9,0.8,0.4,·
O=C(c1ccco1)N1CCN(C(=O)c2cnn3c(C(F)(F)F)cc(-c4cccs4)nc23)CC1,-1.7,30.5,15.8,0.8,0.7,-16.5
COc1ccc(N(CC(=O)NCCSCc2c(F)cccc2Cl)S(C)(=O)=O)cc1OC,-21.6,-19.9,86.7*,0.1,1.2,12.5
Cc1cc(C)nc(NC(=O)c2cnc3sccn3c2=O)n1,10.0,43.6,-5.5,1.1,0.6,-16.8
CCCCNC(=O)NS(=O)(=O)c1ccc(C(=O)OC)o1,2.5,-1.5,14.8,0.9,1,-13.2
CCN1CCN(C(=O)CCCCCn2c(=O)[nH]c3cc(C(=O)OC)ccc3c2=O)CC1,-12.3,4.8,-3.3,1,1,-10.2
CCOC(=O)C1CCN(C2CC(=O)N(c3cccc(Cl)c3)C2=O)CC1 (stereo not given),·,12.9,1.6,1,0.9,·
Cn1c(C(O)c2ccccc2)nc(Cl)c1Cl (stereo not given),·,69.7*,12.0,0.9,0.3,·
CCCNC(=O)C1CCN(S(=O)(=O)c2ccc(Br)cc2)CC1,18.9,·,·,·,·,-7.6
COCC(C)NCc1ccccc1C (stereo not given),1.7,26.0,80.0*,0.2,0.7,-10.3
Brc1ccc2ncnc(Nc3ccc(N4CCOCC4)cc3)c2c1,2.5,9.9,-7.8,1.1,0.9,4.1
CCC(c1nnnn1CS(=O)(=O)c1ccc(C)cc1)N1CCN(c2nc3ccccc3s2)CC1 (stereo not given),-18.5,13.0,48.0,0.5,0.9,-10.3
CCOCC(O)CS(=O)(=O)c1ccccn1 (stereo not given),10.1,-2.4,-6.6,1.1,1,-11.2
CN(CCOc1ccc(Cl)cc1)c1ccc(S(=O)(=O)N2CCCCC2)cn1,-28.9,37.5,-31.0,1.3,0.6,-9.1
COc1ccc(N(CC(=O)Nc2cccc(C)c2C)S(=O)(=O)c2c(C)n[nH]c2C)cc1,-20.5,54.5*,50.8*,0.5,0.5,6.6
CCCCC(=O)Nc1cc(OC)c(NC(=O)C2CCCCC2)cc1OC,2.9,70.9*,98.8*,0,0.3,-10.8
CCOC(=O)N1CCN(C(=O)C2CC(c3cc(OC)ccc3OC)=NO2)CC1 (stereo not given),-10.6,-9.3,-27.9,1.3,1.1,-9.9
SMILES,PLK1 PBD inh,CYP2C19 inh,CYP2C9 inh,CYP2C9 activ,CYP2C19 act,PLK1 kinase inh
CCOC(=O)C(C)On1c(-c2cccc(Cl)c2)nc2ccc([N+](=O)[O-])cc21 (stereo not given),26.2,88.2*,88.8*,0.1,0.1,-4.9
COc1ccc2c(c1)[nH]c1c(=O)n(Cc3ccco3)cnc12,17.0,2.7,23.0,0.8,1,-6.2
Cc1ccccc1-n1c(SCc2c(C)noc2C)nnc1-c1ccncc1,0.1,77.9*,50.7*,0.5,0.2,2.1
CN1CCN(CC(C)(C)NS(=O)(=O)c2ccc(Cl)cc2)CC1,-16.2,94.8*,0.8,1,0.1,-2.9
CCOc1ccc(C(=O)NCC2OCCc3ccccc32)cc1 (stereo not given),-4.8,·,·,·,·,-8.1
COC(=O)c1ccc(COC(=O)C23CC4CC(CC(O)(C4)C2)C3)o1,-19.7,26.6,24.1,0.8,0.7,-0.5
N/C(Cc1ccc([N+](=O)[O-])cc1)=N\OC(=O)C(c1ccccc1)c1ccccc1,-5.1,29.2,54.2*,0.5,0.7,-13.1
